Our source for the Potency and viability change, negative = cytotoxic values is PubChem BioAssay (Tox21).

Records with an inconclusive call do not appear. Where a call stands in place of a potency, no number is given. A number with no mark means an inactive call. Active and inactive are the calls of the source. Calls come from the whole dose curve; as a rule, active = well fitted cell-killing curve with a large enough effect in the repeat runs; inconclusive = weak or mixed curves, or effect the other way; inactive = flat fitted curve, though single readings scatter.

The test in a line: qHTS assay to identify small molecule agonists of the sonic hedgehog signaling (Shh) pathway - cell viability counter screen (AID 1259366). Note: nearly all actives have a fitted effect of over 50% in size. Conditions: NIH/3T3 Gli1-Luc viability, CellTiter-Fluor, 24 h; series mostly up to 92.4 µM. An excerpt:
National Center for Advancing Translational Sciences [NCATS]
NIH Chemical Genomics Center [NCGC]
U.S. Environmental Protection Agency [EPA]
National Institutes of Environmental Health Sciences [NIEHS]
National Toxicology Program [NTP]
U.S. Food and Drug Administration [FDA]
The sonic hedgehog (Shh) pathway is essential for normal embryonic development. Dysregulation of the Shh pathway can cause severe developmental defects in organs. Therefore chemicals that interfere with the pathway are potential developmental toxicants. A cell line designated 3T3Gli1-Luc (DMB/OARSA/CFSAN/FDA, Laurel, MD), a NIH/3T3 derived clone containing stably integrated Gli1-Luc reporter is used to detect chemical interference of the Shh pathway, by changes in the expression of the firefly Luc gene under the control of the Gli1 transcriptional response element. This cell line was used to screen Tox21 libraries for identifying and prioritizing the potential developmental toxicants that interfere Shh pathway. The cytotoxicity of the compounds was tested in parallel by measuring the cell viability using CellTiter-Fluor assay system (Promega, Madison, WI) in the same wells.
Tox21 Assay Protocol Summary:
3T3 Gli1-Luc cells were dispensed at 2,000 per well in 5uL of culture medium into white solid bottom 1536-well plates (Greiner Bio-One, Monroe, NC) using a Multidrop Combi (Thermo Scientific, Waltham, MA) dispenser. The assay plates were incubated at 37 C and 5% CO2 for 4hr, and then 23nL of compounds dissolved in DMSO and positive control were transferred using a Pintool station (Wako, San Diego, CA). The assay plates were incubated at 37C and 5% CO2 for 24hr. For viability read, after 23hr of compound treatment, 1uL of CellTiter-Fluor reagent (Promega Corporation, Madison, WI) was added to each well of the assay plates using Flying Reagent Dispenser (FRD, Aurora Discovery, San Diego, CA) and incubated the assay plates at 37C for 1hr. The fluorescence signal was quantified using a ViewLux plate reader (Perkin Elmer, Shelton, CT).
(In general: qHTS replaces the single test concentration by a dilution series.)
As for `CCOC(=O)c1cccc(N)c1`, the Potency result is “inactive”. The same measure, in the same setting: next, `CC(C)(C)c1nnc(NS(=O)(=O)c2ccccc2)s1`: “inactive”; `OCCCC1CCCCC1`: “inactive”; `CCN(Cc1ccncc1)C(=O)C(CO)c1ccccc1` (stereo not given): “inactive”. Take `CC(=O)OCC(CCn1cnc2cnc(N)nc21)COC(C)=O`: the Potency entry was “inactive”. As to `NCCCNCCSP(=O)(O)O`, the viability change, negative = cytotoxic is -2.35% [at 8.39 µM]. For the molecule `O=C(CCCN1CCC(O)(c2cccc(C(F)(F)F)c2)CC1)c1ccc(F)cc1`, the Potency entry is “inactive”. Take `CCSC(=O)N(CC(C)C)CC(C)C`: the Potency entry was “inactive”. Still for that read-out and setting: the result for `CC(C)(CC(=O)O)C(=O)O` reads “inactive”; that for `Nc1c2c(nc3ccccc13)CCCC2O` (stereo not given), “inactive”; that for `CC(=O)OCC(=O)[C@@]1(O)CCC2C3CCC4=CC(=O)CC[C@]4(C)C3[C@@H](O)C[C@@]21C` (stereo not given in full), “inactive”.

`CCCCCCCCCCCCCC=O`: the viability change, negative = cytotoxic was 5.21% [at 8.39 µM]. Consider `CC(=O)OCC(=O)[C@@]1(O)CC[C@H]2[C@@H]3CCC4=CC(=O)CC[C@]4(C)[C@H]3C(=O)C[C@@]21C`, for which the Potency entry is “inactive”. For `CCN1CCC[C@H]1CNC(=O)c1c(O)c(Cl)cc(Cl)c1OC`, the Potency result was “inactive”. On the same count and under the same terms, next, `N=C(N)c1ccc(OCCCOc2ccc(C(=N)N)cc2)cc1`: “inactive”. As for `CCC(C)S` (stereo not given), the viability change, negative = cytotoxic was 3.35% [at 3.27 µM]. Take `CC(C)(O)C(=O)c1ccccc1`: the Potency entry is “inactive”.

Regarding `CC(C)NCCCC1(C(N)=O)c2ccccc2-c2ccccc21`, the Potency entry is “inactive”. For `CC(=O)CC(C)C`, the Potency entry is “inactive”. Consider `CCC(=O)OC(C)c1ccccc1` (stereo not given), for which the Potency entry is “inactive”. Same read-out and setting: next, `CC(C)CNCC(C)C`: “inactive”. In the case of `CCOC(=O)CCC(C)=O`, the Potency entry is “inactive”. In the case of `CCCCC/C=C\CCC=O`, the Potency result was “inactive”. Still for that read-out and setting: next, `CC(C)=CCCC(C)CC(=O)O` (stereo not given): “inactive”; `O=C(O)Cc1ccc(CCNS(=O)(=O)c2ccc(Cl)cc2)cc1`: “inactive”; `C=CCOCC(CC)(CO)COCC=C`: “inactive”.

For the molecule `CCCN1CCCC[C@H]1C(=O)Nc1c(C)cccc1C`, the Potency result was “inactive”. The same measure, in the same setting: next, `CCN1CCC[C@H]1CNC(=O)c1cc(S(N)(=O)=O)ccc1OC`: “inactive”; `NC(CSCC(=O)O)C(=O)O` (stereo not given): “inactive”. On the same count and under the same terms, the result for `CO/N=C(/C(=O)N[C@@H]1C(=O)N2C(C(=O)OCOC(=O)C(C)(C)C)=C(C)CS[C@H]12)c1csc(N)n1` reads “inactive”. With `CC1(C)CO[C@@H](CC(=O)O)CN1`, the Potency result was “inactive”.

`Cc1cc2c(cc1S(N)(=O)=O)S(=O)(=O)CCC2`: the Potency result was “inactive”. With `COC(=O)c1c(Cl)c(Cl)c(C(=O)OC)c(Cl)c1Cl`, the Potency entry was “inactive”. For the molecule `CCS(=O)(=O)c1ccc(OC)c(C(=O)OC)c1`, the Potency result was “inactive”. `c1cnc(N2CCN(Cc3ccc4c(c3)OCO4)CC2)nc1`: the Potency result was “inactive”.

On to `CS(=O)(=O)O`, for which the Potency result was “inactive”. For `OC[C@]1(O)OC[C@@H](O)[C@H](O)[C@@H]1O`, the Potency entry is “inactive”.

As to `COc1c(N2C[C@@H]3CCCN[C@@H]3C2)c(F)cc2c(=O)c(C(=O)O)cn(C3CC3)c12`, the Potency result was “inactive”. As for `CCCCCCCCS(=O)(=O)Cl`, the Potency entry is “inactive”.

For `Cc1cc(O)cc2c1O[C@](C)(CCC[C@H](C)CCC[C@H](C)CCCC(C)C)CC2`, the Potency entry is “inactive”.
